TRPM1 prom inh: inhibitors of MITF-dependent TRPM1 promoter reporter, primary screen, cell-based, SK-MEL-5, single point, luciferase. SK-MEL-5 TRPM1 promoter luciferase, 24 h. inhibition, % at 12.5 µM. actives 0.83% (n = 330,000). AID 488899, 2010;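 active = mean inhibition across replicates of 60% or more, whatever share of single replicates reaches that level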
PAX8 inh HTS: inhibitors of PAX8-driven TPO luciferase reporter, primary screen, RMG-I cells, single concentration; inhibition, % at 12.6 µM; SteadyGlo, 24 h; actives 1.2% (n = 360,000);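 active = mean replicate inhibition at least 60% with every replicate also reaching 60%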;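 also: luciferase light reporting Pax8 driven TPO promoter activity; plate controls were median of neutral control wells for no effect and mitoxantrone controls for full effect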
Shn3 3UTR inh: reduction of Shn3 3'UTR firefly luciferase signal, primary screen, Schnurri-3 inhibitor project, cell-based, Clone20 osteoblasts, set 2; inhibition, % at 12.5 µM; Clone20 osteoblast Shn3 3'UTR firefly luciferase, 24 h; actives 0.52% (n = 360,000); AID 588674, 2011;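 active = mean inhibition of at least 75% with every replicate also reaching 75%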;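 also: 0% = median of neutral control wells and 100% = pilot-screen positive control compound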
Peg3 promoter: Peg3 promoter-driven luciferase inhibitors, primary screen, cell-based, HeLa, luciferase luminescence. AID 588405, 2011. actives 1.7% (n = 360,000). inhibition, % at 20 µM. HeLa PEG-Prom luciferase reporter, overnight;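 active = inhibition of at least 50% at 20 µM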
LMP1 NFkB inh: EBV LMP1-driven NF-kappaB luciferase reporter inhibitors, primary screen, cell-based, luminescence, single point; LMP1-induced NF-kappaB luciferase reporter cells; inhibition, % at 12.5 µM; actives 0.69% (n = 350,000); in the data active = inhibition above about 41%;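 also: 0% = neutral control wells and 100% = reference inhibitor control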
HIF-2a inh: HIF-2a reporter inhibitors, primary screen, luminescence, 786-0 RCC cells. 786-0 RCC cells HIF-2a reporter, luciferase luminescence, overnight. inhibition, % at 18.8 µM. actives 0.72% (n = 360,000). AID 624352, 2012;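 active = inhibition of the luminescence signal of 40% or more relative to plate controls, in a single-dose primary screen at 18.75 µM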
Mdm2 MdmX conf: retested Mdm2-MdmX interaction blockers, confirmation, cell-based, luminescence, single concentration, set 2; SaOS-2 split-luciferase Mdm2/MdmX complementation; AID 504601, 2011; inhibition, % at 8 µM; actives 99% (n = 740); shares compounds with HIF-2a inh;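 active = mean inhibition of the luminescence signal across two replicates at or above 26 percent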
Target sequence (O15151 whole entry, looked up): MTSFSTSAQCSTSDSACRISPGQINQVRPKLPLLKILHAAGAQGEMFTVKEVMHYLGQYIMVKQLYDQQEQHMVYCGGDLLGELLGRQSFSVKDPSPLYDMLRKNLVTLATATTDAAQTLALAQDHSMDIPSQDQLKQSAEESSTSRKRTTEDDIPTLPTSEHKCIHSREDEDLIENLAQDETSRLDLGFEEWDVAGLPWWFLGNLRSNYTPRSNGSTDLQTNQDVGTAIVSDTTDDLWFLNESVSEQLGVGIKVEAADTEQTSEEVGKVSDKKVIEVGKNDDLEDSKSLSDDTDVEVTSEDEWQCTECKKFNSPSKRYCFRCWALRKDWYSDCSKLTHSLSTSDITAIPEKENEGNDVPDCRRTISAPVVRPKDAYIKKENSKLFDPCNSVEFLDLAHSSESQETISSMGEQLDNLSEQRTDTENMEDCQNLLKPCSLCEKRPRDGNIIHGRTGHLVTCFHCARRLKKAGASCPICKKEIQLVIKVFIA
Target sequence (Q00987 whole entry, looked up): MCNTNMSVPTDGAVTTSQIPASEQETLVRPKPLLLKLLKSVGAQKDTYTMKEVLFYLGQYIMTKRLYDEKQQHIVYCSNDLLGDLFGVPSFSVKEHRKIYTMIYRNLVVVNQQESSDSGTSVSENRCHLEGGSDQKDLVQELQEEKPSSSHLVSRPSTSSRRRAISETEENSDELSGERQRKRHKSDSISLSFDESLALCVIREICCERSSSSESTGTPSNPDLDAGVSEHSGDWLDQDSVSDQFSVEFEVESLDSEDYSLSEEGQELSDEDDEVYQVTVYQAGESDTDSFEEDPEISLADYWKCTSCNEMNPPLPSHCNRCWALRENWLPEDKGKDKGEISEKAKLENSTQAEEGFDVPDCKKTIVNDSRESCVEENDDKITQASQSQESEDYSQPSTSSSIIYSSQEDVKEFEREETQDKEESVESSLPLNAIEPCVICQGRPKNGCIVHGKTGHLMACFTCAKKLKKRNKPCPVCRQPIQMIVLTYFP
HIF-2a inh conf: HIF-2a reporter inhibitor retest, confirmation, luminescence, 786-0 RCC cells; AID 651580, 2012; actives 56% (n = 1,800); inhibition, % at 18.8 µM; shares compounds with HIF-2a inh; HIF-2a luciferase reporter luminescence, overnight;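 active = mean inhibition across four replicates of at least 40 percent at the single tested concentration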
HIF-1a cs: HIF-1a luciferase reporter signal reduction – MiaPaCa-2 cells, single concentration, counter-screen for HIF-2a inhibitor project, confirmation. inhibition, % at 18.8 µM. shares compounds with HIF-2a inh. MiaPaCa-2 HIF-1a luciferase reporter, desferoxamine, overnight. actives 72% (n = 1,800);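 active = mean inhibition of the reporter signal across four replicates at the single tested dose of 50% or more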
* = called active by the depositor; ? = inconclusive; / = not tested or not shown. An excerpt weighted towards active compounds, which were near 2.8% of everything screened.

SMILES | TRPM1 prom inh | PAX8 inh HTS | Shn3 3UTR inh | Peg3 promoter | LMP1 NFkB inh | HIF-2a inh | HIF-2a inh conf | HIF-1a cs | others
CCCNC(=O)c1cc2c(c(-c3cccc(-c4ccc(C#N)cc4)c3)n1)[C@H](CCO)N(C(=O)CC)C2 | / | -14.8 | / | / | / | / | / | /
O=c1c(Cl)c(Cl)cnn1-c1ccccc1 | 87.9* | 108.1* | 1.7 | 114.5* | -0.5 | 93.9* | 98.0* | 104.4*
Cc1nc2sc(C(N)=O)c(N)c2c2c1CCCC2 | 18.9 | -60.1 | 15.2 | -27.5 | 51.3* | 9.8 | / | / | Mdm2 MdmX conf=92.5*
N#C[C@H]1[C@@H](c2ccc(-c3ccccc3)cc2)[C@@H](CO)N1C(=O)Cc1ccncc1 | / | 8.7 | / | / | / | / | / | /
CC12CCC(C(=O)Nc3ccc4c(c3)OCCO4)(OC1=O)C2(C)C (stereo not given) | 24.8 | -61.8 | 15.3 | 12.3 | 27.8 | 42.1* | 31.6 | 50.3*
CN(C)S(=O)(=O)c1cccc(C(=O)OCC(=O)c2c(N)n(C)c(=O)n(C)c2=O)c1 | 6.1 | 7.4 | -1.1 | 9.3 | -0.3 | 40.8* | -10.1 | -8.0
O=C(c1cccc(F)c1)N1C[C@H]2[C@@H](c3ccccc31)[C@@H](CO)N2Cc1cocn1 | / | 15.9 | / | / | / | / | / | /
CCCCOC(=O)c1ccc(NC(=S)NC(=O)c2c(Br)c(C)nn2C)cc1 | 15.9 | 41.1 | -1.2 | 39.4 | -0.2 | 45.9* | 55.6* | 18.6
Cc1ccc(NS(=O)(=O)c2cc([N+](=O)[O-])ccc2NNC(=S)Nc2cc(C)ccc2C)c(C)c1 | 36.5 | ? | 73.8 | 37.8 | 15.8 | -6.3 | / | /
O=C(Nc1cccc(F)c1)N[C@H]1CC[C@@H](CCn2cc(Cc3ccccc3)nn2)O[C@@H]1CO | / | 7.6 | / | / | / | / | / | /
O=C(NCC[C@H]1CC[C@@H](NC(=O)C2CCCCC2)[C@H](CO)O1)c1ccc(F)cc1 | / | -9.5 | / | / | / | / | / | /
CC(C)NC(=O)Nc1ccc2c(c1)C(=O)N(C)[C@@H]1CC[C@@H](CC(=O)NCC(F)(F)F)O[C@@H]1CO2 | / | 4.1 | / | / | / | / | / | /
CCOC(=O)c1c(C)nn(-c2ccc(NC(=O)c3c(C)noc3C)cc2)c1C | 29.7 | 19.6 | 6.5 | 0.5 | 4.4 | 65.5* | 80.3* | 39.9
CNC[C@@H](Cc1ccccc1)NC[C@@H](CC1CCCCC1)NCCCc1ccccc1 | 98.5* | 74.2* | -1.7 | 99.2* | -40.5 | 85.4* | 0.4 | 106.3* | Mdm2 MdmX conf=103.2*
CC(C)(C)NC(=O)C[C@H]1C[C@H](C(=O)N2CCCCC2)[C@@]2(CCc3ccccc3)c3[nH]c4ccc(Cl)cc4c3CCN2C1=O | 6.6 | -3.6 | 18.7 | 20.5 | 4.6 | 11.5 | / | /
CCOc1ccccc1CNC(=O)C1CCN(c2nnc(C)c3c(C)n(-c4ccc(C)cc4)nc23)CC1 | 95.7* | 79.1* | 41.5 | 97.0* | -1.5 | 70.5* | 51.4* | 97.8*
CCOc1cc(NC(=O)CCl)c(OCC)cc1NC(=O)CCl | 75.7* | 75.9* | 1.1 | 50.5* | -16.9 | 23.4 | / | / | Mdm2 MdmX conf=103.0*
CCN(CC)Cc1c(O)ccc2c1O/C(=C\C=C\c1ccccc1)C2=O | 81.4* | -19.0 | 94.9* | 81.5* | -82.9 | 65.7* | / | / | Mdm2 MdmX conf=14.3
CN(C)c1nc(C=C(C#N)C#N)c(Cl)n1-c1ccc(F)cc1 | 100.8* | 68.1* | 97.5* | 110.3* | -47.4 | 91.2* | 92.3* | 92.1*
Nc1cc2ccncc2c2ccccc12 | -5.9 | -45.1 | 10.4 | -4.8 | 55.8* | 23.0 | / | / | Mdm2 MdmX conf=90.2*
Cc1ccccc1NC(=O)Cc1nc(COC(=O)c2ccc(S(C)(=O)=O)c([N+](=O)[O-])c2)cs1 | 72.7* | / | ? | 101.2* | -3.8 | 33.0 | / | / | Mdm2 MdmX conf=100.0*
O=C(CCc1ccccc1)c1ccc2c(c1)OCCCO2 | -126.4 | / | -67.5 | -306.9 | -26.1 | -254.4 | / | /
C[C@H]1CN([C@@H](C)CO)C(=O)c2cc(NS(C)(=O)=O)ccc2O[C@H]1CN(C)Cc1ccccc1 | / | -11.2 | / | / | / | / | / | /
O=C1c2cccc3c([N+](=O)[O-])ccc(c23)C(=O)N1c1ccc(Cl)cn1 | 34.1 | / | 58.1 | 105.4* | 8.7 | 30.9 | / | / | Mdm2 MdmX conf=103.0*
Cc1noc(C)c1NC(=O)N(C)C[C@H]1OCCCC[C@@H](C)Oc2ccc(NS(=O)(=O)c3ccc(F)cc3)cc2C(=O)N([C@H](C)CO)C[C@H]1C | / | -4.4 | / | / | / | / | / | /
SMILES | TRPM1 prom inh | PAX8 inh HTS | Shn3 3UTR inh | Peg3 promoter | LMP1 NFkB inh | HIF-2a inh | HIF-2a inh conf | HIF-1a cs | others
CCCCCCCCCn1c2c(c(=N)c3c1CCC3)CCC2 | 78.3* | / | 65.2 | 65.6* | 36.8 | 20.9 | / | / | Mdm2 MdmX conf=101.5*
CCN1C(=C(C#N)C#N)C=Cc2cc(C)ccc21 | -1.8 | -4.1 | -16.6 | -8.2 | 4.5 | 16.8 | / | /
Cc1c2ccncc2cc2c1[nH]c1ccccc12 | -40.7 | -28.3 | 34.0 | 49.8 | -23.7 | 18.2 | / | /
C[C@@H]1CN([C@@H](C)CO)C(=O)c2cc(NC(=O)Nc3ccc(C(F)(F)F)cc3)ccc2O[C@@H](C)CCCCO[C@H]1CN(C)C(=O)Cc1ccccc1 | / | 54.6 | / | / | / | / | / | /
CO[C@@H]1CN(C)C(=O)c2cc(NC(=O)c3ccc4c(c3)OCO4)ccc2OC[C@@H](C)N(CC2CC2)C[C@@H]1C | / | -22.9 | / | / | / | / | / | /
C[C@@H]1CN([C@H](C)CO)C(=O)c2ccccc2-c2ccccc2CO[C@@H]1CN(C)C(=O)Cc1ccccc1 | / | -40.9 | / | / | / | / | / | /
COCC(=O)Nc1ccc2c(c1)OC[C@H](C)N(C(=O)Cc1cccnc1)C[C@H](C)[C@@H](OC)CN(C)C2=O | / | -6.0 | / | / | / | / | / | /
NC(=O)COc1ccc(C(=O)/C=C2/C(=O)Nc3ccccc32)cc1 | 16.6 | 26.4 | 2.8 | 4.9 | 11.1 | 45.9* | 34.9 | 25.1
O=C(Cc1ccccn1)NCC[C@@H]1CC[C@H](NC(=O)c2ccccc2F)[C@H](CO)O1 | / | -13.3 | / | / | / | / | / | /

Assay outcomes: PubChem BioAssay, several laboratories
